Bioassay records from PubChem BioAssay.
Sampled rows, rich in hits. Any-hit rate of the full collection: about 14%.
USP17 inh – blocks human USP17 ubiquitin-rhodamine cleavage | A8MUK1 | purified USP17, Ub-rhodamine cleavage fluorescence, 3 h | inhibition, % at 50 µM | actives 6.5% (n = 47,000) | AID 1645855
USP30 inh – blocks human USP30 ubiquitin-rhodamine cleavage; purified USP30, Ub-rhodamine cleavage fluorescence; inhibition, % at 25 µM; actives 5.3% (n = 47,000); Q70CQ3
Target sequence (Q70CQ3 whole entry, looked up): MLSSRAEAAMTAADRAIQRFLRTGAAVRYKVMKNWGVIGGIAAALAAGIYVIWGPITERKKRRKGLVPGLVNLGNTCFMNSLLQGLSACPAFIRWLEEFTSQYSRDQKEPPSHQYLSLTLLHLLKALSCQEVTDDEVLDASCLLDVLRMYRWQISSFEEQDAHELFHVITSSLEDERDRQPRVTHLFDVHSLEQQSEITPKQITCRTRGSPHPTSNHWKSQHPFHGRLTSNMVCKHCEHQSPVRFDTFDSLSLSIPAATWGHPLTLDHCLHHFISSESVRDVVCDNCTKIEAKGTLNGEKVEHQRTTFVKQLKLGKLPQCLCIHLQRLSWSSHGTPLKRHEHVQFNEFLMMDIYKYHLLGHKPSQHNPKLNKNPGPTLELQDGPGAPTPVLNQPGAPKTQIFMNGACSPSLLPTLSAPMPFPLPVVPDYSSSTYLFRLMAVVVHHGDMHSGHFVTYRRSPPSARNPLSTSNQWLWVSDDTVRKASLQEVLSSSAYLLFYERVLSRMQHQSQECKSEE
USP10 block – blocks human USP10 ubiquitin-rhodamine cleavage; Q14694; purified USP10, Ub-rhodamine fluorescence, 60 min; inhibition, % at 20 µM; actives 1.1% (n = 47,000)
USP28 block – human USP28 deubiquitinase inhibition; Q96RU2; purified USP28, Ub-rhodamine cleavage fluorescence, 30 min; inhibition, % at 25 µM; actives 3% (n = 47,000); AID 1645857
USP8 block – inhibitors of human USP8 deubiquitinase | inhibition, % at 20 µM | AID 1645853 | P40818 | actives 4.2% (n = 47,000) | purified USP8, Ub-rhodamine cleavage fluorescence, 30 min
Active calls of the source: *; i = inactive; . = no result given. Cut-off read from the data, not from the text of the source: active = inhibition above about 30%; inactive = the rest.

SMILES	USP17 inh	USP30 inh	USP10 block	USP28 block	USP8 block
O=C(c1cc(-c2ccc(Cl)cc2)n[nH]1)N1CCN(c2ccccn2)CC1	45*	43*	23	13	66*
Cc1sc(NC(=O)CN2CCCC2)c(C#N)c1C	-132	-482	-9	-123	-13
Cn1c2ccccc2c(=O)c2c(=O)n(-c3ccccc3)c(-c3ccc(F)cc3)nc21	43*	4	5	-9	7
COCC(=O)N1CCC(c2nc3ccccn3c2NC(C)(C)C)CC1	-4	0	1	-4	0
Cc1ccc(NC(=O)CSc2ccc(N3CCC(C(=O)NC(C)C)CC3)nn2)cc1	25	.	1	.	9
Cc1ccc(CNC(=O)N2CCC(c3nc(C(=O)N(C)C)c(C)o3)CC2)cc1	17	31*	5	10	1
Cc1ccc(-c2nc(NC(=O)c3ccccn3)sc2C)cc1	-14	24	5	13	-65
Clc1ccc2c(Nc3ccc4c(c3)OCO4)ccnc2c1	56*	53*	7	43*	-66
CC(C)OC(=O)c1cc2c(ccn2-c2ccc(F)cc2)n1CC(=O)N(C)C1CCCCC1	1	-39	-1	-10	60*
Cc1ccccc1-n1nc2c(c1NC(=O)c1ccc(F)c(F)c1)CS(=O)(=O)C2	-8	-2	1	-4	-23
Cc1ccccc1NC(=O)Nc1cccc(-c2nnc(-c3ccccc3)o2)c1	3	4	25	4	51*
Clc1ccc2nc(N3CCc4ccccc4C3)sc2c1	-6	10	-1	17	28
CC(=O)c1sc(NC(=O)/C=C/c2ccccc2)nc1-c1ccccc1	74*	0	5	5	12
CCOc1cc(-c2noc(-c3ccccc3)n2)ccc1OCC(=O)Nc1ncccc1C	38*	32*	3	7	14
O=C(CN1CCCCCC1)Nc1cc([N+](=O)[O-])ccc1Cl	45*	28	4	21	-69
O=S(=O)(Nc1ccc(Oc2ncnc3cc(Cl)ccc23)nc1)c1ccc(S(=O)(=O)c2ccccc2)s1	28	-183	45*	-32	-15
O=C(Cn1c(=O)n(-c2ccccc2)c2ncccc21)NCc1ccc(F)cc1	26	9	-1	3	17
CN1C(=O)[C@@H]2CN(S(=O)(=O)c3cccc(F)c3)CCN2C(=O)[C@@H]1Cc1ccccc1	1	0	-1	-1	0
COc1ccc2c(c1)CCc1c-2n[nH]c1C(=O)Nc1cc(C)on1	33*	55*	23	34*	3
CC(C)n1c(=O)[nH]c2c(C(=O)N3CCCCC3)snc2c1=O	19	38*	4	13	29
O=c1cc(CN2CCc3ccccc3C2)nc2nc(NCc3ccccc3)[nH]n12	12	13	1	8	0
COc1cccc(Cn2cnc3c(NS(=O)(=O)c4ccc(Cl)cc4)c(C)c(C)cc32)c1	11	-1	18	0	49*
CCn1cc(S(=O)(=O)NCc2cc(F)cc(F)c2)c2cccnc21	37*	-44	8	11	48*
COc1cccc(N2CCN(C(=O)C3CCCN(S(=O)(=O)N4CCCCCC4)C3)CC2)c1 (configuration not stated)	6	15	0	7	17
COc1ccc(-c2nc3ncccc3o2)cc1NC(=O)COc1ccccc1Cl	0	-5	4	-3	-4
SMILES	USP17 inh	USP30 inh	USP10 block	USP28 block	USP8 block
c1ccc2c(c1)CCN(c1nc3cc4c(cc3s1)OCO4)C2	28	5	5	10	33*
CC(=O)Nc1ccc(S(=O)(=O)N2CCC(CC(=O)NCc3ccc(F)cc3)CC2)cc1	9	22	0	5	1
COc1ccc(-c2cc3nc(C)cc(Nc4ccc(F)cc4)n3n2)cc1OC	-2	85*	4	14	-5
CSc1cccc(NC(=O)CNC(=O)c2cc3ccccc3o2)c1	65*	-27	5	13	2
NCCCC(N)CC(=O)NCCCC(N)CC(=O)NCCCC(N)CC(=O)NCCCC(N)CC(=O)NCCCC(N)CC(=O)NCCCC(N)CC(=O)NC1C(NC2=N[C@@H]3C(=O)NC[C@@H](O)[C@H]3N2)OC(CO)C(OC(N)=O)C1O (some centres not stated)	1	32*	-3	23	-5
C[C@@H](NC(=O)c1ccc2c(c1)OCO2)c1nc2cc(-c3ccccc3F)ncn2n1	17	15	1	14	2
O=S(=O)(NCc1cccs1)c1ccccc1F	2	6	0	-1	5
c1ccc(-c2cc3c(NCc4ccccn4)ncnc3s2)cc1	35*	26	5	26	21
CC(=O)Nc1cccc(C(=O)Nc2ccc(N3CCCC3=O)cc2)c1	13	25	2	22	3
CCOc1ccc(CC(=O)NCC(=O)N2CCC3(CC2)NCCc2[nH]cnc23)cc1	10	9	-3	6	30*
Cc1ccccc1OCC(=O)N(Cc1ccccc1)c1ccccc1C(=O)O	12	16	6	13	9
COc1ccc(Nc2ncnc3c2nnn3C)cc1OC	.	-2	4	-4	3
CC(C)C[C@H](NC(=O)c1ccc2nc(-n3cccc3)sc2c1)C(=O)NCc1ccco1	-17	-159	14	-21	53*
CCOc1ccc(/C=C/C(=O)Nc2nnc(C)s2)cc1	31*	-65	8	-8	24
CCOC(=O)C1=C(N)Oc2cc(C)oc(=O)c2C1c1ccncc1 (configuration not stated)	7	20	2	9	11
Cc1ccc(N2CCC(NS(=O)(=O)Cc3ccccc3)C2=O)cc1C (configuration not stated)	9	-3	-1	10	-10
Cc1ccc(OCc2c(F)cccc2Cl)c([N+](=O)[O-])n1	4	24	2	21	-36
Cc1cccc(Cn2cc(S(=O)(=O)N3CCOCC3)ccc2=O)c1	0	1	0	-1	-8
Cc1noc(C)c1COc1ccc(CC(=O)Nc2cc(Cl)ccc2N2CCN(C)CC2)cc1	5	-2	-5	0	0
Cc1cc(C)c2[nH]c(=O)c(CNC3CCCCC3C)cc2c1 (configuration not stated)	-42	i	8	-111	-25
Cn1cc(C(=O)Nc2ccc(F)cc2)c(S(=O)(=O)N2CCCCC2)n1	-6	5	-1	7	-5
